Laboratory results taken from the supplement of paper PMC6555819.

What was measured:
Assay in all cases: PBM binding z-score (relative to random genomic background probes); higher = stronger binding; sequences stand for … in GC…GCGATTGACAGCGTAGAATGAAGG
[1] = system: FXR:RXRa (NR concentration 270 nM, RXRa partner concentration 90 nM)
In short: (§1)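 On custom Agilent 4×180K arrays, double-stranded probes with 34-nt variable regions carried direct-repeat seeds, single-nucleotide variants, half-site ablations or random human genomic background. Ligand-free nuclear receptor dimers were applied for 1 h, and binding was read with antibodies against each partner (one per run). Binding z-scores come from regression-normalized fluorescence, with the random background probes as reference.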

[2] = system: LXRa:RXRa (NR concentration 270 nM, RXRa partner concentration 90 nM)
In short: as §1

[3] = system: LXRa homodimer (NR concentration 270 nM)
In short: as §1

[4] = system: LXRb:RXRa (NR concentration 270 nM, RXRa partner concentration 90 nM)
In short: as §1

[5] = system: LXRb homodimer (NR concentration 270 nM)
In short: as §1

[6] = system: PPARa:RXRa (NR concentration 270 nM, RXRa partner concentration 90 nM)
In short: as §1

[7] = system: PPARg:RXRa (NR concentration 180 nM, RXRa partner concentration 90 nM)
In short: as §1

[8] = system: PPARg:RXRa 270nM:90nM, anti-RXR (NR concentration 270 nM, RXRa partner concentration 90 nM)
In short: as §1

[9] = system: PPARg:RXRa 30nM:10nM, anti-RXR (NR concentration 30 nM, RXRa partner concentration 10 nM)
In short: as §1

[10] = system: PPARg:RXRa 90nM:30nM, anti-RXR (NR concentration 90 nM, RXRa partner concentration 30 nM)
In short: as §1

[11] = system: PPARg:RXRa DBDmut IVT, anti-RXR (DBD mutation: RXRa K156A/R161A, NR concentration 270 nM, RXRa partner concentration 90 nM)
In short: as §1

[12] = system: PPARg:RXRa IVT, anti-PPARg (NR concentration 270 nM, RXRa partner concentration 90 nM)
In short: as §1

[13] = system: PPARg DBDmut:RXRa IVT, anti-PPARg (DBD mutation: PPARg1 K132A/R137A, NR concentration 270 nM, RXRa partner concentration 90 nM)
In short: as §1

[14] = system: PPARg DBDmut IVT, anti-PPARg (DBD mutation: PPARg1 K132A/R137A, NR concentration 270 nM)
In short: as §1

[15] = system: PPARg homodimer (NR concentration 180 nM)
In short: as §1

[16] = system: PXR:RXRa (NR concentration 270 nM, RXRa partner concentration 90 nM)
In short: as §1

[17] = system: PXR homodimer (NR concentration 270 nM)
In short: as §1

[18] = system: RARa:RXR (NR concentration 270 nM, RXRa partner concentration 90 nM)
In short: as §1

[19] = system: RARa homodimer (NR concentration 270 nM)
In short: as §1

[20] = system: RARb:RXRa (NR concentration 270 nM, RXRa partner concentration 90 nM)
In short: as §1

Sequence	PBM binding z-score [1]	PBM binding z-score [2]	PBM binding z-score [3]	PBM binding z-score [4]	PBM binding z-score [5]	PBM binding z-score [6]	PBM binding z-score [7]	PBM binding z-score [8]	PBM binding z-score [9]	PBM binding z-score [10]	PBM binding z-score [11]	PBM binding z-score [12]	PBM binding z-score [13]	PBM binding z-score [14]	PBM binding z-score [15]	PBM binding z-score [16]	PBM binding z-score [17]	PBM binding z-score [18]	PBM binding z-score [19]	PBM binding z-score [20]
CTCGAAAGGTCGGTTGAGGTGAGCATACGGATAA	2.86	1.78	-0.014	1.37	-0.173	2.74	0.697	1.33	0.406	0.609	-0.122	1.01	-0.332	-0.0105	0.799	2.9	-0.0982	2.5	0.0392	3.09
TCTTGTAGATCAGCAGGTTAAGAGAGCTGGCCAA	-0.327	-0.11	-0.629	0.359	-0.638	0.689	-0.415	1.35	2.45	1.77	1.29	0.366	-0.495	-0.454	-0.22	0.214	-0.483	0.282	-0.593	0.113
CCAGACAGGTGAAAGGTTACTCAGTCTGGTACGC	2.37	2.59	0.167	2.26	-0.0595	4.67	7.6	7.17	5.84	7.77	1.76	3.47	-0.162	0.368	1.65	2.74	0.256	4.24	0.58	2.22
ACAGACAGGTGATGAAGGTAATTCAGGCTATCAT	-0.202	-0.317	-0.115	-0.471	-0.286	0.215	0.583	-0.256	0.0788	-0.356	0.125	0.521	0.823	0.3	0.3	-0.0311	-0.169	0.367	0.165	0.161
CGAACTAGGTCATTGACAGCACAGTGAATAGTAA	4.2	2.64	0.265	2.07	0.329	4.78	7.32	6.23	3.86	5.6	7.82	8.09	2.12	2.03	1.52	1.18	0.34	1.77	0.733	3.58
CCGACTGGGGCAGAAAGGTTACCCTACCATCCGG	0.191	0.465	-0.126	0.448	-1.02	1.5	1.17	2.33	0.336	1.78	1.23	1.93	-1.08	-1.51	0.207	0.618	-0.304	1.34	-0.533	1.73
AACTCTAGGTAACAAGTTCAGTGAAAGAGAGGAC	0.335	0.477	0.364	0.379	-0.166	1.58	1.32	1.72	0.492	1.31	3.33	2.65	0.517	0.445	0.677	1.37	1.37	0.703	0.522	1.4
CCTTACGGGTCAAGGTTATAGAACGGGTGGTACG	5.4	3.68	0.401	3	-0.0236	5.1	4.04	4.67	1.87	3.53	1.6	3.22	-0.135	-0.211	1.83	3.27	0.223	4.16	1	4.13
GATACAGGGTCAGCTAGAGGCCAGAATATGGAAA	4.72	2.63	-0.176	2.61	-0.466	4.48	3.78	3.14	1.04	2.25	0.991	2.56	-0.253	-0.217	2.63	3.24	0.115	4.04	0.657	4.02
TGGAGTAGGTTACCAATGGGGCATTCAGCTTTCT	-0.0639	1.5	-0.0874	1.12	0.179	1.61	1.8	2.14	0.743	1.59	4.44	4.65	0.93	1.38	1.1	0.359	-0.17	0.243	0.592	1.21
CCGAGTAGGTGATGGGGCATTCAGGCAACGGTGA	-0.0189	-0.218	-0.529	-0.326	-1.01	1.72	3.51	4.41	2.46	4.61	2.92	3	0.0749	-1.06	0.758	-0.262	-0.379	-0.226	-0.778	0.297
ATCTCTAGGTAACCAAGTTCAGTTAATGCCGAAC	0.988	1.26	1.38	1.11	0.875	1.31	0.806	1.1	0.448	0.659	3.71	3.16	2.02	1.26	1.12	2.19	2.39	1.24	1.3	1.18
AGAATGAGGTTACCAAAGATCAGGCAAACGCTTG	1.67	5.94	-0.392	3.24	-0.531	3.41	2.77	2.57	0.868	1.84	3.6	3.49	0.423	0.272	0.661	1.24	-0.362	2.11	-0.358	2
ATCGAAAGGTCGAGGTAAGTATAGAGAAAGGGAA	3.98	3.46	0.361	2.66	0.336	4.29	2.72	3.32	1.2	2.24	0.0665	1.66	1.14	1.3	1.24	2.31	0.464	3.24	1.21	4.06
